Compound activity deposited in PubChem by National Center for Advancing Translational Sciences (NCATS).
Hits are enriched below; roughly 9.4% of the tested compounds scored in any of these assays.
FLuc counter = counter-screen for miR-21 project: firefly luciferase inhibitors or activators; purified FLuc, Km substrates, luminescence inhibition; Potency, µM (doses to about 57.5 µM), for the others: at the highest dose activity change, negative = inhibition, actives largely listed as inhibitors; P08659; actives 6.9% (n = 360,000);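 note: plate controls were vehicle for no effect and reference inhibitor for full effect; nearly all actives have a fitted effect of over 55% in size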
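Biochemical qHTS of compounds, final roughly 60 µM downward over six points, against 10 nM purified firefly luciferase using Km concentrations of substrates (10 uM D-luciferin, 10 uM ATP) in Tris acetate pH 7.5 buffer; luminescence output.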
ELG1 repair inh = blocks ELG1-dependent DNA repair in HEK293T cells; Potency, µM (doses to about 46.1 µM), inactives show at the highest dose activity change, negative = inhibition, actives largely listed as inhibitors; HEK293T ELG1-luciferase reporter, luminescence, 16 h; DNA damage induced by 5-fluorouridine; AID 504467; actives 2.3% (n = 330,000); note: % is set by controls: 0 for no effect and ±100 for the full control effect; nearly all actives have a fitted effect of over 55% in size
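HEK293T cells expressing luciferase-tagged ELG1 (2,000/well) received 5-Fluorouridine plus compound or DMSO for 16 hr at 37 °C. Luciferase was read by ONE-Glo luminescence after 30 min at room temperature.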
Rab9 prom act = activates the Rab9 promoter. AID 485297. Potency, µM (doses to about 9.22 µM), for inactives: at the highest dose activation, negative = inhibition, usual class: activators. actives 2.8% (n = 320,000). Huh7 Rab9 promoter-luciferase reporter, luminescence, 24 h; note: % of control where 0% means no effect; nearly all actives have a fitted effect of over 60% in size
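Luminescence read-out: Huh7 cells stably expressing Rab9-luciferase, treated 24 h with compound at 37 °C, then lysed with luciferase reagent for 10 min at ambient before reading.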
NPC1 prom act = activates the NPC1 promoter | Huh7 NPC1 promoter luciferase reporter, 24 h | Potency, µM (titrated, usually from 9.22 µM), for inactives: at the highest dose activation, usual class: activators | actives 2.4% (n = 320,000) | AID 485313; note: % of control where 0% means no effect; nearly all actives have a fitted effect of over 60% in size
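Quantitative HTS used a cell-based reporter: Huh7 cells stably bearing the NPC1 promoter upstream of luciferase were treated with compounds for 24 h, and promoter activation was read as luminescence.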
ELG1 genotox = inducers of genotoxicity in HEK293T ELG1-luciferase cells. HEK293T ELG1-luciferase reporter, luminescence, 16 h. Potency, µM (series often up to 46 µM), inactives show at the top dose activity change, positive = activation, actives largely listed as activators. actives 1.3% (n = 330,000); note: % of control where 0% means no effect; nearly all actives have a fitted effect of over 60% in size
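After overnight (16 hr) compound treatment at 37 °C, ELG1-luciferase HEK293T cells were lysed with ONE-Glo; luminescence quantified 30 min later at room temperature.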
SMN2 splice enh = SMN2 splice variant enhancement | Potency, µM (titrated, usually from 46.1 µM), without a hit: at the top dose activity change, positive = activation, most hits filed as activators | actives 2.8% (n = 210,000) | HEK293 SMN2-luciferase splicing reporter, luminescence, 30-36 h; note: % of control where 0% means no effect; nearly all actives have a fitted effect of over 55% in size
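qHTS luciferase splicing reporter: luminescence rises when SMN2 exon 7 is included in transfected HEK293 cells. Compound exposure lasted 30-36 h at 37C, with 4.5 mM final sodium butyrate as control, followed by a ONE-Glo read.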
ELG1 FLuc counter = luciferase inhibition in cell-free luciferin readout for ELG1 hits; cell-free firefly luciferase luminescence counter-screen, ViewLux; actives 3% (n = 350); AID 624247; Potency, µM (top dose mostly 46.1 µM), without a hit: at the top dose activity change, negative = inhibition, usual class: inhibitors; shares compounds with ELG1 repair inh; note: % is set by controls: 0 for no effect and ±100 for the full control effect
ELG1 Luc conf = confirmation of human ELG1-dependent DNA repair inhibitors. HEK293T ELG1-luciferase levels, luminescence; cells co-treated with 5-fluorouridine. AID 624248. actives 68% (n = 670). shares compounds with ELG1 repair inh. Potency, µM (highest dose often 46.1 µM), without a hit: top-dose activity change, negative = inhibition, usual class: inhibitors; note: % is set by controls: 0 for no effect and ±100 for the full control effect; nearly all actives have a fitted effect of over 55% in size
Target sequence (Q96QE3 whole entry, looked up): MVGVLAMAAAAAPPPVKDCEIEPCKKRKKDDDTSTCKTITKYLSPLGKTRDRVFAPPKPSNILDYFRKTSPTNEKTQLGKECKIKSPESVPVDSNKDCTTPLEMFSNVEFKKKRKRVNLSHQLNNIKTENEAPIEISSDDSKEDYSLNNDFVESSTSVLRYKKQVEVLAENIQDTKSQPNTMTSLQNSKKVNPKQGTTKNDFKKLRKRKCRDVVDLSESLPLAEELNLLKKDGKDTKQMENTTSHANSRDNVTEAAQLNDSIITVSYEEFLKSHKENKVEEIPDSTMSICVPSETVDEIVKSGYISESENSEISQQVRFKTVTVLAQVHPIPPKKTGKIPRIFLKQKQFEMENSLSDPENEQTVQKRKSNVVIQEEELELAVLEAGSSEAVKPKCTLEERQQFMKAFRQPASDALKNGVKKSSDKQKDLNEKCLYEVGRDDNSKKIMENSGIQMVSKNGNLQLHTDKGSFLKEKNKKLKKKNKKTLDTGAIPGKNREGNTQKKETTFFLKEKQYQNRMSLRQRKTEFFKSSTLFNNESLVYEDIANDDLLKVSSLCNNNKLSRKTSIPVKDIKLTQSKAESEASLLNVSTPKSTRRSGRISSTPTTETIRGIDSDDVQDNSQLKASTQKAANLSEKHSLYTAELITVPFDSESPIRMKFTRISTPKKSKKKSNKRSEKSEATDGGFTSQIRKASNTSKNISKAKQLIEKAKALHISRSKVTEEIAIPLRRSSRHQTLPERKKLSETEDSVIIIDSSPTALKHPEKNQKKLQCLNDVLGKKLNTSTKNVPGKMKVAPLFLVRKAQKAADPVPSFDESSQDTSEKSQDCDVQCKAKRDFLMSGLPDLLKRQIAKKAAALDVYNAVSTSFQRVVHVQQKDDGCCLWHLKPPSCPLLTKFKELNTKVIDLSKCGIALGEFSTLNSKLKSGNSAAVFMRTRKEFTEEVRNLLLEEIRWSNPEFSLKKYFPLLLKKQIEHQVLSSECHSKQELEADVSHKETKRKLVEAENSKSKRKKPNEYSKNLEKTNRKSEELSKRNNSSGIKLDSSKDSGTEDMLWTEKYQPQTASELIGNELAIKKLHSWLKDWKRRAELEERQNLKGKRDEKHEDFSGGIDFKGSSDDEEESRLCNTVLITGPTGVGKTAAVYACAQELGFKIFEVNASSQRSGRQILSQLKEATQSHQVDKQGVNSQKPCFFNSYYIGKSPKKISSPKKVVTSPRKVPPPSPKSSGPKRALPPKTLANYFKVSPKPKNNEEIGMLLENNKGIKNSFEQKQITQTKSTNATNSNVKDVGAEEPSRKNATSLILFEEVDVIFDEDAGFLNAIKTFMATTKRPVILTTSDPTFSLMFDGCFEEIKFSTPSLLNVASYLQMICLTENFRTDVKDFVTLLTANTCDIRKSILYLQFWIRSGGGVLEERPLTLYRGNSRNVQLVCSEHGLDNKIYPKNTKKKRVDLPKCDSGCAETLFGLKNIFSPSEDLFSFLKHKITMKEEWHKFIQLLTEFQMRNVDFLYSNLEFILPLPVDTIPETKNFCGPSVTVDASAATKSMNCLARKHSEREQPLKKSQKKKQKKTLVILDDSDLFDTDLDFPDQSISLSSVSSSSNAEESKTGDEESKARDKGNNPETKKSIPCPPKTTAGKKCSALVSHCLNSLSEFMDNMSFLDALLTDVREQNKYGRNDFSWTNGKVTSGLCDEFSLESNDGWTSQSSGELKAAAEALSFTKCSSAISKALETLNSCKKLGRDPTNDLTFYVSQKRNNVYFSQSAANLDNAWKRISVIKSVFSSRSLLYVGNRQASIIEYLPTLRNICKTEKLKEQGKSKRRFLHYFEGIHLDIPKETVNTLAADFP
ELG1 MMS Luc = confirmation of human ELG1 repair inhibitors, MMS stimulated; shares compounds with ELG1 repair inh; HEK293T luciferase-tagged ELG1 level, MMS stimulated; Potency, µM (doses to about 46.1 µM), for inactives: at the highest dose activity change, negative = inhibition, most hits filed as inhibitors; actives 53% (n = 670); note: % is set by controls: 0 for no effect and ±100 for the full control effect; nearly all actives have a fitted effect of over 60% in size
ELG1 5-FU = confirmation of ELG1 repair inhibitors: viability with 5FU | Potency, µM (doses to about 46.1 µM), for inactives: at the top dose activity change, negative = viability loss, actives largely listed as cytotoxic | shares compounds with ELG1 repair inh | cell viability with 5-FU, ELG1-dependent repair | 670 tested, under 10 active | AID 624250;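 note: ELG1-luc HEK293T cells cotreated with 5-fluorouridine at 10 µM final; viability measured 16 h after compound addition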
ELG1 MMS cell = confirmation of ELG1 repair inhibitors: viability with MMS. Cell viability with MMS, ELG1-dependent DNA repair. shares compounds with ELG1 repair inh. Potency, µM (series often up to 46.1 µM), for inactives: top-dose activity change, negative = viability loss, usual class: cytotoxic. actives 33% (n = 670);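 note: ELG1-luc HEK293T cells co-treated with 10 µM MMS; viability read 16 h after compound addition; % is set by controls: 0 for no effect and ±100 for the full control effect; nearly all actives have a fitted effect of over 60% in size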
Cell viab unstim = affects unstimulated cell viability, ELG1 hit counter-screen; shares compounds with ELG1 repair inh; cell viability counter-screen, unstimulated, luminescence; Potency, µM (series often up to 45.9 µM), inactives show at the highest dose activity change, negative = loss of viability, usual class: cytotoxic; actives 8% (n = 900);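 note: compound exposure lasted 16 hours before reading; % is set by controls: 0 for no effect and ±100 for the full control effect; nearly all actives have a fitted effect of over 55% in size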
FLuc enzyme = inhibits purified firefly luciferase, counter-screen for ELG1 hits; shares compounds with ELG1 repair inh; purified firefly luciferase, luminescence counter-screen; Potency, µM (series often up to 57.5 µM), for the others: at the highest dose activity, negative = inhibition, most hits filed as inhibitors; actives 10% (n = 350); AID 624253; note: % is set by controls: 0 for no effect and ±100 for the full control effect
* = called active by the depositor; ? = inconclusive; . = no result shown; [ ] = remark or other dose. Calls come from the whole dose curve; as a rule, active = well fitted curve in the direction sought with a large enough effect; inconclusive = small, poorly fitted or top-dose-only effect, or another doubt; inactive = no such curve, though single readings can be large; an effect the other way counts as inactive or inconclusive. Potency is the fitted concentration of half-maximal effect.

SMILES | FLuc counter | ELG1 repair inh | Rab9 prom act | NPC1 prom act | ELG1 genotox | SMN2 splice enh | ELG1 Luc conf | ELG1 MMS Luc | ELG1 5-FU | ELG1 MMS cell | Cell viab unstim | others
COc1ccc(NC(=O)CCc2c(C)nc3c(c2C)c(=O)n(C)c(=O)n3C)c(OC)c1 | 4.6% | . | . | . | . | -9.8% | . | . | . | . | .
COc1cccc(N2CCN(C(=O)C3CCC(CNS(=O)(=O)c4ccc(Br)s4)CC3)CC2)c1 (centres undefined) | -7.1% | . | . | . | . | -11.1% | . | . | . | . | .
Cc1cc(NNC(=O)Nc2cccc(Cl)c2)nc2c1c(C)nn2C | -4.0% | 0.731µM* | -35.4% | -33.1% | -4.6% | . | ? | 0.792µM* | -1.9% | 0.997µM* | -10.3% | ELG1 FLuc counter=-7.5%;FLuc enzyme=-0.6%
CC(=O)Nc1cccc(-c2cnc(N)c(C(=O)c3cccnc3)n2)c1 | . | 0.461µM* | . | . | -8.8% | . | 0.792µM* | 2.81µM* | 4.5% | ? | ? | ELG1 FLuc counter=?;FLuc enzyme=0.9%
Cc1ccc(C)c(N2CCN(C(=O)CCS(=O)(=O)c3ccc4c(c3)NC(=O)C(C)S4)CC2)c1 (centres undefined) | 4.0% | 4.61µM* | -34.9% | -27.8% | -12.9% | . | 12.5µM* | 1.99µM* | ? | 1.99µM* | ?
CC(=O)N1c2ccc(S(=O)(=O)NCCC(=O)NCc3ccc(N(C)C)cc3)cc2CC1C (centres undefined) | -0.3% | 4.61µM* | 0.0% | -1.9% | 1.0%[9.26 µM] | . | 12.5µM* | -16.2% | ? | 9.5% | 4.2%
COc1ccc(CNC(=O)C(c2ccc(C)o2)N(Cc2cccs2)C(=O)Cc2cccs2)cc1 (centres undefined) | -12.7% | 20.6µM* | 0.1% | -2.4% | -7.3% | -3.1% | 11.2µM* | ? | 3.7% | -4.3% | ? | ELG1 FLuc counter=-13.9%;FLuc enzyme=3.3%
COc1ccc(C(=O)NCc2nnc(SCC(=O)Nc3ccccc3)n2-c2ccccc2)cc1 | 0.8% | . | . | . | . | -9.7% | . | . | . | . | .
COc1ccc(S(=O)(=O)NCCc2nnc3ccc(SCC(=O)Nc4nc(C)cs4)nn23)cc1 | 3.3% | 0.7% | 1.5% | -2.4% | -0.7% | 14.0% | -21.5% | 10.3% | 6.1% | -6.7% | -4.2% | ELG1 FLuc counter=0.9%;FLuc enzyme=-3.3%
COc1ccc(N2CCN(C(=O)CN3CCN(c4nc(-c5ccc(F)cc5)cs4)CC3)CC2)cc1 | 1.0% | 2.06µM* | -30.5% | -19.0% | -0.4% | . | 14.1µM* | 3.97µM* | -16.0% | 4.45µM* | ?
COCCNC(=O)c1cn(C)c2ccc(S(=O)(=O)N(C)C3CCCCC3)cc2c1=O | 8.8% | ? | 2.0% | -1.9% | 0.0% | 2.0% | . | . | . | . | .
COc1cccc(NC(=O)CSc2nnc(CNC(=O)c3ccccc3)n2C)c1 | ? | . | . | . | . | -4.3% | . | . | . | . | .
CCOc1ccc(CNC(=O)c2ccc(NC(=O)N3CCSc4ncccc43)cc2)cc1OC | 2.5% | . | . | . | . | . | . | . | . | . | .
CC1Cc2cc(-c3csc(NC(=O)Cc4ccccc4)n3)ccc2N1S(C)(=O)=O (centres undefined) | -12.0% | 7.31µM* | -24.5% | -16.5% | -4.1% | -75.9% | 12.6µM* | 5.61µM* | ? | ? | 15.8µM* | ELG1 FLuc counter=?;FLuc enzyme=-7.8%
CN(C)N=Nc1ccc(/C=C2\C=Cc3ccccc32)cc1 | . | . | . | . | . | . | . | . | . | . | -2.3%
O=C(CSc1nnc(NC2CC2)s1)NN1C(=O)NC2(CCCCC2)C1=O | -0.7% | 19.9% | -2.0% | -3.4% | 2.1% | . | . | . | . | . | .
O=S(=O)(c1cccs1)N1CCN(c2ccc(O)cc2)CC1 | -0.2% | 1.64µM* | -2.3% | 22.2% | 0.7% | . | -0.6% | 25µM* | 5.4% | ? | ?
COCC(C)n1c(C)cc(C(=O)COC(=O)c2cc(=O)[nH]c3ccccc23)c1C (centres undefined) | . | ? | . | . | ? | . | . | . | . | . | 6.1%
COc1ccc(CNC(=O)c2cccc(S(=O)(=O)N3CCN(c4ccc(F)cc4)CC3)c2)cc1 | 5.3% | 3.26µM* | -8.9% | -10.0% | -2.1% | . | 14.1µM* | 15.8µM* | 7.4% | 12.5µM* | ?
OCc1ccc(O)c2ncccc12 | 1.4% | ? | -30.6% | -38.0% | -12.6% | -50.3% | . | . | . | . | .
COc1ccc(CCN2C(=O)CSC2=Nc2ccc(C(C)C)cc2)cc1OC | 0.0% | 4.11µM* | -34.4% | -26.8% | -7.2% | . | 25µM* | 2.5µM* | ? | 1.99µM* | 15.8µM*
CN(C)S(=O)(=O)Oc1ccsc1C(=O)Nc1ccccc1Cl | -0.9% | -7.6% | -2.9% | 1.1% | -1.9% | -17.4% | . | . | . | . | .
COCCn1c(C)cc(C2=NNC(=NC(C)(C)C)SC2)c1C | ? | ? | ? | ? | ? | -26.9% | . | . | . | . | .
CN(C(=O)c1cccnc1)c1nnc(-c2cnccn2)s1 | ? | ? | -0.4% | 4.1% | 13.8% | 21.4% | . | . | . | . | .
